The results in this text go back to the supplement of paper PMC3414501.

Unmarked numbers belong to inactive results.

Test [1] relates to S. cerevisiae SK1 pCDA2-eGFP (USY613), sporulating. The test is described as follows: CDA2-GFP sporulation assay sensitivity score (z-score vs DMSO controls); higher = stronger inhibition of sporulation, active = hit call of the paper.
In test [2] the test system is S. cerevisiae AD1-9 (efflux-pump deficient), vegetative growth in YPD. Nature of the test: growth sensitivity score (doubling time z-score vs DMSO controls); higher = slower growth, strongly negative scores also mark growth inhibition (complete suppression), active = hit call of the paper. In short, it runs like this: (§1)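 Rich medium in microtiter plates was seeded with Saccharomyces cerevisiae strains BY4741 and AD1-9 at an OD600 of 0.065, and compounds were added as a 1:100 dilution of DMSO stock. A Tecan GENios reader recorded optical density every 15 min for 24 hours, with eight solvent-only wells in each experiment. Average doubling time was the time to reach a set generation point divided by generation number. The growth sensitivity score was the compound mean minus the solvent-only mean, divided by the solvent-only standard deviation.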

In test [3] the test system is S. cerevisiae BY4741 (wild-type), vegetative growth in YPD. The test is described as above. A digest of the protocol: as §1
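For CDA2-GFP sporulation assay sensitivity score (z-score vs DMSO controls) in this document: active if sensitivity score above 5.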

Turning to `Nc1[nH]c(=O)ncc1F` [5-Fluorocytosine] (stock concentration (mM, diluted 1:100): 10.5), the “CDA2-GFP sporulation assay sensitivity score” value in test [1] was 0.12. Moreover, the results for the growth sensitivity score in test [2] and in test [3] were 36.6 (active) and 54.5 (active), respectively.

Consider `CCOc1cc(CC(=O)N[C@@H](CC(C)C)c2ccccc2N2CCCCC2)ccc1C(=O)O` [Repaglinide] (stock concentration (mM, diluted 1:100): 10), for which the “CDA2-GFP sporulation assay sensitivity score” value in test [1] was 2. Also, the growth sensitivity score in test [3] was 2.53 (active).

Regarding `CC(C)c1ccc2oc3nc(N)c(C(=O)O)cc3c(=O)c2c1` [Amlexanox] (stock concentration (mM, diluted 1:100): 10), the “CDA2-GFP sporulation assay sensitivity score” value in test [1] was -0.73. Further, the growth sensitivity score in test [2] was 0.42; in test [3], 1.8.

For the compound `C[C@@H](O)[C@H]1C(=O)N2C(C(=O)O)=C(S[C@@H]3CN[C@H](C(=O)N(C)C)C3)[C@H](C)[C@H]12` [Meropenem] (stock concentration (mM, diluted 1:100): 11.4), in test [1], the “CDA2-GFP sporulation assay sensitivity score” value is -2.33. The growth sensitivity score was 0.68 in test [2] and -1.19 in test [3].

With `CCC1=C(C)CN(C(=O)NCCc2ccc(S(=O)(=O)NC(=O)N[C@H]3CC[C@H](C)CC3)cc2)C1=O` [Glimepiride] (stock concentration (mM, diluted 1:100): 7.7), the “CDA2-GFP sporulation assay sensitivity score” value in test [1] is 0.5. The growth sensitivity score in test [2] was 1.1; in test [3], -0.03.

As to `COC1=C(OC)C(=O)C(CCCCCCCCCCO)=C(C)C1=O` [Idebenone] (stock concentration (mM, diluted 1:100): 10.2), the “CDA2-GFP sporulation assay sensitivity score” value in test [1] was 0.12. Also, the growth sensitivity score in test [3] was 15.6 (active).

Regarding `Nc1ccn([C@@H]2CS[C@H](CO)O2)c(=O)n1` [Lamivudine] (stock concentration (mM, diluted 1:100): 9.9), in test [1], the “CDA2-GFP sporulation assay sensitivity score” value was 1.14. The growth sensitivity score is -1.68 in test [2] and -0.39 in test [3].
